From PubChem BioAssay (Tox21) come the findings set out here.

Molecules are shown by their SMILES. Results filed as inconclusive are left out. A call without a number means that no potency is given here. Calls of active or inactive are those of the source. Calls come from the whole dose curve; as a rule, active = well fitted cell-killing curve with a large enough effect in the repeat runs; inconclusive = weak or mixed curves, or effect the other way; inactive = flat fitted curve, though single readings scatter.

This assay is described as follows: qHTS RealTime-Glo MT Cell Viability Assay in HepG2 cells - 40 hour (AID 1224870). Note: nearly all actives have a fitted effect of over 50% in size. The note with it: RealTime-Glo luminescence; series mostly up to 76.8 µM. An excerpt: National Center for Advancing Translational Sciences [NCATS]
NIH Chemical Genomics Center [NCGC]
U.S. Environmental Protection Agency [EPA]
National Institutes of Environmental Health Sciences [NIEHS]
National Toxicology Program [NTP]
U.S. Food and Drug Administration [FDA]
Measure of cell viability is critical in the cell-base assay. Analysis of cell viability is necessary for the characterization of cell responses to cytotoxic drugs and environmental stress. A RealTime-Glo MT Cell Viability Assay to monitor cell viability in real time of continues cell culture during 40 hours of compound treatment was used to screen Tox21 10K library compounds in HepG2 cells. The RealTime-Glo MT Cell Viability Assay is a nonlytic, homogeneous, bioluminescent method to measure cell viability in real time using a simple, plate-based method. The assay involves adding NanoLuc luciferase and a cell-permeant prosubstrate to cells in culture. Viable cells reduce the proprietary prosubstrate to generate a substrate for NanoLuc luciferase. This substrate diffuses from cells into the surrounding culture medium, where it is rapidly used by the NanoLuc Enzyme to produce a luminescent signal. The signal correlates with the number of viable cells, making the assay well suited for cytotoxicity studies.
Tox21 Assay Protocol Summary:
The mixture of HepG2 cell suspension and reagents were dispensed at 600cells/6 ul/well in 1536-well tissue culture treated black solid bottom plates using a Multidrop dispenser. After the assay plates were incubated at a 37 C/5% CO2 incubator for 5 hours, 23 nL of compounds dissolved in DMSO, positive and negative controls was transferred to the assay plate by a pintool work station. The plates were incubated at 37 C for 40 hours. The luminescence intensity were measured at 0h, 8h, 16h, 24h, 32h and 40h time points using ViewLux plate reader during compound treatment.
A general note: qHTS replaces the single test concentration by a dilution series.
Take `Brc1ccccc1`: the Potency entry was “inactive”.
`CC(=O)NC1CCSC1=O` (stereo not given): the Potency result was “inactive”.
Consider `CCOC(=O)CBr`, for which the Potency entry is “inactive”.
Consider `COc1c(C(C)(C)C)cc([N+](=O)[O-])c(C)c1[N+](=O)[O-]`, for which the Potency result was “inactive”.
Regarding `C=CCN1CC[C@]23c4c5ccc(O)c4O[C@H]2C(=O)CC[C@@]3(O)[C@H]1C5`, the Potency entry was “inactive”.
`CC(Cl)C(C)Cl` (stereo not given): the Potency result is “inactive”.
For the compound `CCC(Cl)CCl` (stereo not given), the Potency result is “inactive”.
As to `COC1=CC(=O)O[C@@H](CCc2ccccc2)C1`, the Potency result was “inactive”.
As for `CC(C)(CCl)C(=O)Cl`, the Potency entry was “inactive”.
On to `Nc1nc(=S)[nH][nH]1`, for which the Potency entry is “inactive”.
Consider `Brc1ccc(Oc2ccccc2)cc1`, for which the Potency result is “inactive”.
In the case of `NC(=O)C(Cl)(Cl)Cl`, the Potency result is “inactive”.
In the case of `O=S1OC[C@@H]2[C@H](CO1)[C@]1(Cl)C(Cl)=C(Cl)[C@@]2(Cl)C1(Cl)Cl` (stereo not given in full), the Potency result was “inactive”.
For `ClCc1ccccc1`, the Potency entry was “inactive”.
For `CC[C@H]1C[C@H]2[C@@H]3CCC4=CC(=O)CC[C@@H]4[C@H]3CC[C@]2(C)[C@H]1O`, the Potency entry is “inactive”.
In the case of `C=CC(=O)OC` it was “inactive”; in that of `CC1Sc2c(C(=O)O)c(=O)c3cc(F)c(N4CCNCC4)cc3n21` (stereo not given), “inactive”; in that of `CC1C(=O)C[C@]2(C(C)C)C[C@H]12` (stereo not given in full), “inactive”.
As to `O=C(C(Cl)(Cl)Cl)C(Cl)(Cl)Cl`, the Potency entry was “inactive”.
Consider `CN1[C@@H]2CC[C@H]1CC(OC(=O)c1cc(Cl)cc(Cl)c1)C2` (stereo not given in full), for which the Potency entry was “inactive”.
Under `CC(C)=CCOc1c2occc2cc2ccc(=O)oc12` stands “inactive”.
With `Cc1cc(=O)[nH]o1`, the Potency result is “inactive”.
In the case of `C=CC(C)=O`, the Potency result was “inactive”.
On to `CCBr`, for which the Potency entry was “inactive”.
On to `O=C(NC(=O)c1c(F)cccc1F)Nc1cc(Cl)c(Oc2ncc(C(F)(F)F)cc2Cl)c(Cl)c1`, for which the Potency entry is “inactive”.
Turning to `O=C(N[C@H](c1ccccc1)[C@@H]1CN2CCC1CC2)c1c(Cl)ccc(C(F)(F)F)c1Cl`, the Potency entry is “inactive”.
In the case of `COc1ccc(-c2ccccc2)cc1NNC(=O)OC(C)C`, the Potency entry was “inactive”.
Under `Sc1ccccc1Cl` stands “inactive”.
Turning to `Cl/C=C\Cl`, the Potency entry is “inactive”.
For the compound `Clc1cccc(SC2CCNCC2)n1`, the Potency result was “inactive”.
In the case of `O=C(CBr)Nc1ccc(Cl)cc1C(=O)c1ccccc1F` it was “inactive”.
For the compound `CCCC(Cn1cncn1)c1ccc(Cl)cc1Cl` (stereo not given), the Potency result was “inactive”.
In the case of `CCCCCC[N+](=O)[O-]` it was “inactive”; in that of `O=Cc1ccc2c(c1)OCO2`, “inactive”; in that of `O=NN1CCCCCC1`, “inactive”.
Turning to `CCCCN(N=O)C(=N)N[N+](=O)[O-]`, the Potency entry is “inactive”.
In the case of `O=C(O)C(F)(F)C(F)(F)C(F)(F)C(F)(F)C(F)(F)C(F)(F)C(F)(F)C(F)(F)C(F)(F)F`, the Potency result was “inactive”.
Under `C=CC(=O)NCNC(=O)C=C` stands “inactive”; under `CCOc1nc(F)cc2nc(S(=O)(=O)Nc3c(Cl)cccc3Cl)nn12`, “inactive”.
In the case of `CCC(Br)(CC)C(=O)NC(N)=O` it was “inactive”.
